Compound activity deposited in PubChem by National Center for Advancing Translational Sciences (NCATS).
MCF10A rerep = DNA re-replication induction in MCF 10a cells | Potency, µM (titrated, usually from 46.1 µM), without a hit: at the top dose activity, positive = re-replication, hits mostly activators | MCF 10A DNA re-replication, Hoechst nuclear intensity, 48 h | 350,000 tested, 2.9% active; further: potency means the concentration at half of the fitted maximal effect; % of control where 0% means no effect; nearly all actives have a fitted effect of over 50% in size
ATXN2 expr inh = ATXN2 expression inhibition | HEK-293 ATXN2-luciferase reporter, luminescence, 24 h | Potency, µM (highest dose often 57 µM), for inactives: at the top dose activity change, negative = inhibition, hits mostly inhibitors | 360,000 tested, 0.72% active | AID 1745845; further: potency means the concentration at half of the fitted maximal effect; on the % scale 0 is the no-effect control and ±100 the full control effect; nearly all actives have a fitted effect of over 55% in size
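qHTS (up to 57 uM final) was run with 24 h compound exposure of reporter cells at 37 °C. Each well was multiplexed: SteadyGlo luminescence measured ATXN2-luciferase expression after a fluorogenic Gly-Phe-AFC viability readout (25 uM final).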
PINK1 modulator = PINK1 expression modulation; AID 624263; 410,000 tested, 0.2% active; PINK1 immunofluorescence, high-content cytometry, 24 h; Potency, µM (series often up to 76.6 µM), for inactives: at the highest dose activation (PINK1 increase), usual class: activators; active means well fitted activation curve with a large enough effect; inconclusive means small, poorly fitted or top-dose-only effect; cell line not stated here; further: potency means the concentration at half of the fitted maximal effect; % of control where 0% means no effect; nearly all actives have a fitted effect of over 65% in size
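Compound titrations (5 concentrations, 24 h) on a stable cell line; DMSO and CCCP controls. Endpoint: fixed-cell PINK1 immunofluorescence with mitochondrial, cell and nuclear markers, scanned by microplate cytometer.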
SW480 rerep = DNA re-replication induction in SW480 cells | SW480 DNA re-replication, Hoechst DNA content imaging, 48 h | Potency, µM (highest dose often 46.1 µM), without a hit: at the top dose re-replication activation, hits mostly activators | 340,000 tested, 1.8% active; further: potency means the concentration at half of the fitted maximal effect; % of control where 0% means no effect; nearly all actives have a fitted effect of over 55% in size
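DNA re-replication was detected as more nuclei of elevated Hoechst intensity after 48 hr exposure to compound (23 nL pinned per well of 250 cells).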
S2 tox = reduces viability in counter-screen for ATXN expression inhibitors; S2 cells (HEK-293 line with an ATXN2-luciferase reporter) viability, CellTiter-Fluor protease fluorescence, 24 h; AID 651635; Potency, µM (top dose mostly 56.7 µM), actives largely listed as cytotoxic; 400,000 tested, 0.49% active; further: potency means the concentration at half of the fitted maximal effect; nearly all actives have a fitted effect of over 40% in size
IL-1B inflam inh = inhibitors of inflammasome signaling (IL-1 beta secretion); THP-1 LPS/ATP IL-1B secretion, AlphaLISA, 16 h; active compounds read low; activity change, % at 57.5 µM; 360,000 tested, 4.7% active; AID 743279; in the data active means activity change below about -50%; inconclusive means mostly about -30% to -49%; further: on the % scale 0 is the no-effect control and ±100 the full control effect
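Secreted IL-1B measured by AlphaLISA bead assay after 16 h compound exposure of THP-1 cells; compounds (final up to 57.5 uM) added 1 h before LPS (250 ng/mL) and ATP (1.25 mM) stimulation; lower signal means less secretion.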
* = called active by the depositor; i = inactive; u = inconclusive; x = not tested or not shown; ! = repeats disagree; [ ] = another dose, or the depositor's remark. Rows were chosen to be rich in hits. Some 7.1% of all compounds tested hit in one or more screens of this group. Unless noted, the call rests on the fitted dose curve; in most records, active means well fitted curve in the direction sought with a large enough effect; inconclusive means small, poorly fitted or top-dose-only effect, or another doubt; inactive means no such curve, though single readings can be large; an effect the other way counts as inactive or inconclusive.

SMILES	MCF10A rerep	ATXN2 expr inh	PINK1 modulator	SW480 rerep	S2 tox	IL-1B inflam inh
O=c1c(-c2cccs2)nc2ccccc2n1C(c1ccccn1)c1nc2ccccc2[nH]1 (centres undefined)	x	x	x	x	x	-7.8
Cc1ccccc1OCC(=O)Nc1ccccc1N1CCCCC1	u	0.8%	4.5%[38.3 µM]	u	i	13.9
COc1ccc(-c2cc(C)no2)cc1S(=O)(=O)NCCCN1CCCCCC1	26.5%	-14.8%	-1.4%	u	i	-51.5*
Nc1nc(SCC(=O)Nc2cc(Cl)c(Cl)cc2Cl)n[nH]1	0.3%	0.3%	-1.3%	0.7%	i	-51.9*
CCOc1ccccc1NC(=O)Cc1csc(COc2cccc(C)c2)n1	x	x	1.3%	x	x	x
Cc1cc(C)c(-n2c(SCc3nc4ccccc4s3)n[nH]c2=O)c(C)c1	14.9%	-27.4%	-1.7%	-1.0%	i	-94.9*
O=C(Nc1ccc(OC(=O)c2ccccc2)c(-c2nc3ccccc3s2)c1)c1ccccc1	20.6µM*	-25.9%	15.9%	u	i	58.4
COc1cccc2c1OCC(C(=O)OCc1cccnc1)=C2	11.5%	-24.2%	-0.8%	-2.3%	u	-52.6*
CS(=O)(=O)c1nc(S(=O)(=O)c2ccc(Cl)cc2)c(N2CCOCC2)s1	2.4%	-5.2%	-1.0%	-18.8%	i	-76.3*
CN1CCN(NC(=O)c2ccc(S(=O)(=O)N3CC4(C)CC3CC(C)(C)C4)cc2)CC1 (centres undefined)	u	x	0.0%	18.4µM*	i	-4.8
O=C(O)c1ccccc1SCC(=O)N1CCc2ccccc21	16.4µM*	3.3%	-1.0%	27.5%	i	-3.1
CC(SCc1ccccc1)C(=O)Nc1ccc(F)cc1 (centres undefined)	21.9%	-0.2%	1.9%	2.9%	i	-18.1
C[C@@]12C(=O)Nc3ccc(Cl)cc3C(=O)N1[C@H]1c3cc(Cl)ccc3OC[C@@H]1[C@@H]2c1ccccc1	0.3%	-22.9%	2.2%	u	i	0.0
CCCCC(CC)CO (centres undefined)	6.8%	-1.7%	-0.1%	-68.7%	i	-11.8
Cc1cc(C)c(-c2n[nH]c3c2C(c2ccccc2F)N(Cc2ccco2)C3=O)c(O)c1 (centres undefined)	x	x	3.8%	x	x	x
C/C(=N/NC(=O)c1ccc(C(C)(C)C)cc1)c1ccccn1	u	u	6.0%	u	i	83.5
O=C1NC(=O)C(=Cc2ccc3nccnc3c2)S1	x	5.5%[25.6 µM]	x	x	x	x
COc1ccc(NC(=S)N(CCCN2CCCC2)Cc2ccco2)cc1	0.0%	-13.8%	2.2%	2.6%	i	-5.3
CCN1CCN(c2oc(/C=C/c3cc(OC)c(OC)c(OC)c3)nc2C#N)CC1	x	x	0.8%	x	x	x
CCCCCCCCCCCCCCCCC(C(=O)O)C(O)(CC(=O)O)C(=O)O (centres undefined)	29.9µM*	-7.7%	x	0.1%	i	x
Oc1cccc(/C=N/N(Cc2ccccc2)c2ccccc2)c1	u	-9.4%	-0.6%	u	i	-55.2*
COc1ccc(-n2c(SCc3ccccc3)nc3c([nH]c4ccccc43)c2=O)cc1	x	-2.8%	-5.0%	x	i	x
C#CCn1c2ccccc2c2nc3ccccc3nc21	-9.2%	26.5%	-0.2%	-1.7%	i	1.6
O=C(CN1Cc2ccccc2C1=O)Nc1cc(F)ccc1F	x	x	0.6%	x	x	x
CCOc1ccc(NS(=O)(=O)c2ccc3c(c2)NC(=O)CCS3)cc1	x	-18.5%	0.2%	x	u	x
SMILES	MCF10A rerep	ATXN2 expr inh	PINK1 modulator	SW480 rerep	S2 tox	IL-1B inflam inh
CCN(CC)c1ccc(C(=S)NC2CCCCC2)cc1	u	0.3%	2.9%	u	i	-62.9*
CCn1cc(C(=O)N2CCN(c3ccccc3)CC2)c(=O)c2cc(S(=O)(=O)N3CCC(C)CC3)ccc21	x	u	-0.7%	x	i	x
Cc1ncc2c(c1CNS(=O)(=O)c1cccs1)CCN(C(=O)/C=C/c1cc(F)cc(F)c1)C2	x	x	0.0%	x	i	x
O=C(CSc1nc2nn(-c3ccccc3)c(=O)c-2c2n1CCCCC2)Nc1ccc(F)cc1F	4.8%	-0.6%	0.4%	3.7%	i	-56.2*
Cc1ccc(NC(=S)N(CCN2CCCCC2)Cc2ccco2)cc1Cl	u	-12.2%	2.3%	7.2%	i	-97.9*
CCC1CN(CCC(=O)N2CCCN(C(=O)c3ccco3)CC2)Cc2cc(OC)ccc2O1 (centres undefined)	x	x	0.4%	x	i	x
COC(=O)c1ccc(CCc2cc(O)ccc2O)cc1	u	u	3.4%	u	u	u
CCn1c(=O)c(C(=O)NCCc2ccccc2)c(O)c2ccccc21	u	-7.1%	9.3%	9.2%	i	33.4
CCOc1ccc(-c2cc(C(=O)NCCc3ccccc3)c3c(-c4ccc(C)cc4)[nH]nc3n2)cc1	x	22.9%	4.8%	x	i	x
CC(=O)Nc1ccc(S(=O)(=O)N2CCCc3ccccc32)cc1	9.2µM*	-25.2%	3.16µM*	4.61µM*	i	54.3
COc1cc2[nH]c(=O)n(CCCC(=O)NCc3ccc(Cl)cc3)c(=O)c2cc1OC	x	-4.0%	1.0%	x	i	x
O=C(CN1C(=O)C2C3C=CC(C3)C2C1=O)OCC(=O)c1ccc(Cl)c([N+](=O)[O-])c1 (centres undefined)	u	-11.4%	0.3%	u	i	-78.4*
O=C(Nc1nnc(S(=O)(=O)N2CCCc3ccccc32)s1)c1cccc(Cl)c1	x	-3.4%	0.8%	x	u	x
COc1ccc(S(=O)(=O)c2c(Nc3c(C)cccc3C)sc(C(=O)c3ccc(F)cc3)c2N)cc1	x	-13.9%	0.9%	x	u	x
O=C(NC1CCN(Cc2ccc(Cl)cc2)CC1)c1cn(-c2ccccc2)nc1-c1cccnc1	20.6µM*	-23.0%	0.7%	5.6%	i	u
NC(=O)c1ccsc1NC(=O)c1cccs1	5.8%	27.5%	-0.7%	-4.0%	i	-9.2
O=C(Nc1ccc(Cl)c(Cl)c1)c1cc(S(=O)(=O)N2CCN(c3cccc(Cl)c3)CC2)ccc1F	x	5.7%	0.8%	x	i	x
